A selection: hits, their analogues and other compounds. The true share with any hit is near 2.3%.
Kir21 block: inhibitors of mouse Kir2.1 inward-rectifier potassium channel | P35561 | HEK293-Kir2.1, FluxOR thallium flux fluorescence; stronger effect = lower value | B-score at 10 µM | 0.85% of 310,000 active | AID 1672;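 active = fluorescence ratio B-score at or below minus 3 SD of library scores, with starting-brightness B-score within 2 SD, cut at about -4.2 in these data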;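 note: channel flux triggered by added potassium and thallium sulfate stimulus; B-score of peak minus minimum fluorescence over baseline after thallium stimulus; more negative B-score means stronger Kir2.1 block with less thallium influx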
Rce1 inh: blocks yeast Ras-converting enzyme. Q03530. yeast membranes, quenched prenylated peptide cleavage fluorescence. calls only. 0.27% of 290,000 active. AID 2563;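 active = fall in fluorescence gain of 50% or more versus controls, with final raw signal at or below 3038400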;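 note: plate controls were neutral control wells for no effect and wells lacking membranes for full effect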
Target sequence (Q03530 whole entry, looked up): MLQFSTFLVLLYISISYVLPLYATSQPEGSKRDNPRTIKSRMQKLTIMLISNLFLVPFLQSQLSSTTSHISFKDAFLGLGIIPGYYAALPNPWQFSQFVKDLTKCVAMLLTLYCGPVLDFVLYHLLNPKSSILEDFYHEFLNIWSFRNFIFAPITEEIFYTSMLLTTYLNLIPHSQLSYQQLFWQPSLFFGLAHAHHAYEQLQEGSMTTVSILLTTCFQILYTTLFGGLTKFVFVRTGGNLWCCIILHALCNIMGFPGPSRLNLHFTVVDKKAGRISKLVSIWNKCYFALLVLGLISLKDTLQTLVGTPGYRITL
DNA FID counter: counter-screen for HCV NS3 helicase inhibitors: DNA intercalator displacement; DNA fluorescent intercalator displacement, fluorescence; inhibition, % at 7.9 µM; 0.17% of 290,000 active; in the data active = inhibition above about 37%;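 note: 0% = vehicle and 100% = reference compound; higher means more ethidium bromide displaced from hairpin DNA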
PfM18AAP inh: PfM18AAP enzyme inhibition. recombinant PfM18AAP, H-Glu-NHMec fluorogenic cleavage. inhibition, % at 7.35 µM. 1.2% of 290,000 active;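 active = inhibition above the campaign mean inhibition over all tested compounds plus 3 SD, cut at about 28% in these data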;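 note: 0% = plate median of test compound wells and 100% = 2 mM ZnCl2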
An asterisk follows results filed as active; i = inactive; . = no result given; + = active, no number.

SMILES | Kir21 block | Rce1 inh | DNA FID counter | PfM18AAP inh
COc1ccc(CC(=O)Nc2ccc(/C(C)=N\NC(=O)c3ccc(Br)o3)cc2)cc1 | -0.07 | i | -19.1 | 1.6
Fc1ccc(NC(=S)Nc2ccccc2N2CCOCC2)cc1Cl | -7.36* | i | -5.9 | -5.4
Cc1cccc(NC(=O)CSCC(=O)Nc2cc(Cl)ccc2N2CCN(C)CC2)c1 | -4.6* | i | 20.3 | 8.1
COc1ccccc1OCc1cc(C(=O)N(C)CCC2CCCCO2)no1 (configuration not stated) | -0.61 | i | -36.0 | 4.0
C#CCOCCOCCOCCNc1nc(N2CCN(C(=O)[C@H]([C@@H](C)CC)n3cc([C@@H](N)CO)nn3)CC2)nc(N2CCN(C(=O)[C@H](CCCCN)n3cc([C@@H](N)CC(C)C)nn3)CC2)n1 | -0.18 | i | 42.8* | 3.9
COc1ccc(-c2cc(C(F)(F)F)nc(SCC(=O)NCc3ccco3)n2)cc1OC | -1.77 | i | -32.0 | 13.1
O=C(CCl)c1ccc2c(c1)CCN2C(=O)C1CC1 | -5.68* | i | 11.9 | 0.5
Cn1c(CNc2nc3ccccc3n2C)nc2ccccc21 | -0.33 | i | 0.5 | -6.3
CSc1ccccc1NC(=O)CSCc1ccc(C)cc1 | -5.07* | i | -19.0 | 4.0
CC(C)OC(=O)C(CC(=O)O)NCc1ccccc1 (configuration not stated) | -0.41 | i | -1.9 | 4.1
O=C(Cc1coc2cc3c(cc12)CCC3)NCC1(N2CCCCC2)CCCCC1 | -4.66* | i | 13.1 | 0.5
CCOc1c(O)ccc(/C=C2\SC(=S)NC2=O)c1[N+](=O)[O-] | 1.15 | i | 2.3 | 37.0*
CCOc1ccccc1/C=N/Nc1ccc(Cl)nn1 | 2.04 | i | -17.9 | 7.0
CCCCN(CC)CCNC(=O)c1cc2c(=O)n(C)c3ccccc3c2s1 | 1.09 | i | 20.5 | -1.2
Cc1ccc(-c2nc(SC(C)C(=O)N3CCCC3)n[nH]2)cc1 (configuration not stated) | -1.06 | i | . | .
Cc1nn(CC(=O)NCc2ccc(OC(C)C)cc2)c(=O)c2cc(-c3ccccc3)nn12 | -0.05 | i | -7.9 | 5.4
CCCCNC(=S)NNC(=O)c1cc(-c2ccncc2)nc2ccccc12 | -0.35 | i | -34.5 | 2.0
CCOc1ccc(S(=O)(=O)NCCN2CCOCC2)c2ccccc12 | -1.7 | i | 1.3 | 0.7
Cn1ncc2c(NNC(=O)c3ccc(Cl)c(Cl)c3)ncnc21 | 0.82 | i | -0.7 | 12.8
Cn1c(CSc2nc3ccccc3s2)n[nH]c1=S | -0.34 | i | -12.3 | 30.0*
Cc1cc(C)cc(N(CC(=O)NC2CCCC2)C(=O)CCC(=O)Nc2nc(C)cs2)c1 | -1.77 | i | -47.1 | 4.8
Cc1csc(SC(C)C(=O)NCC2CCCO2)n1 (configuration not stated) | 0.02 | i | . | .
CCOc1ccccc1NC(=O)Nc1ccc2c(c1)OCO2 | -0.25 | i | -4.0 | -0.5
CC(=O)N(C)c1ccc(NC(=O)/C=C/c2ccccc2Cl)cc1 | -0.76 | + | -2.0 | -6.9
OCCNCc1c(OCc2ccc(Cl)cc2)ccc2ccccc12 | -6.85* | i | 21.3 | 10.1
SMILES | Kir21 block | Rce1 inh | DNA FID counter | PfM18AAP inh
O=C(CCS(=O)(=O)c1ccc(Br)s1)NC1CCCCCC1 | -11.3* | i | -9.2 | 5.0
CCCCN(C)C(=O)c1nc2ccccn2c1CN1CCC[C@H]1CO | 0.19 | i | -3.2 | -0.7
CN(CC(=O)NCCc1ccc(F)cc1)Cc1ccc(Br)cc1 | -6.56* | i | -16.5 | 5.3
COCCn1c(SCC(=O)Nc2ccccc2F)nnc1-c1ccoc1C | -0.69 | i | -13.4 | -10.6
Cn1c(NCc2c(O)ccc3ccccc23)nc2ccccc21 | 0.58 | i | 5.0 | -52.1
CCN(CC)Cc1cc(O)c(CN(CC)CC)cc1O | -0.1 | i | -4.1 | 29.2*
COc1ccc(CC(=O)Nc2ccccc2N2CCCCC2)cc1OC | -6.19* | i | -33.4 | -4.6
CCN(CC)CCN(C(=O)c1ccc2ccccc2c1)c1nc2cc3c(cc2s1)OCO3 | 2.36 | + | 9.5 | -4.7
CCCCOc1ccc(C(=O)Nn2c(-c3cccs3)nc3ccccc3c2=O)cc1 | 0.31 | + | -2.0 | -9.6
CCOC(=O)CC1C(=O)NCCN1C(=O)c1cc2c(=O)n3cccc(C)c3nc2s1 (configuration not stated) | 0 | + | -17.7 | 9.4
COc1cc(/C=N/NC(=O)c2nonc2C)ccc1O | 0.85 | i | -1.3 | 6.2
CCN1CCN(CCOCCOc2ccccc2)CC1 | 1.13 | . | 5.5 | 1.6
CCCn1cc(SCC(=O)NCc2ccco2)c2ccccc21 | -5.16* | i | -21.8 | 1.9

Assay outcomes (PubChem)
